Data as given in PubChem BioAssay (NCATS).
Records with an inconclusive call do not appear. Active and inactive are the calls of the source. Unless noted, the call rests on the fitted dose curve; in most records, active means well fitted curve in the direction sought with a large enough effect; inconclusive means small, poorly fitted or top-dose-only effect, or another doubt; inactive means no such curve, though single readings can be large; an effect the other way counts as inactive or inconclusive.

What was measured:
[1] = biological target: D(1A) dopamine receptor (Homo sapiens) (UniProt P21728); experiment: HTS Assay for Allosteric Agonists of the Human D1 Dopamine Receptor: Primary Screen for Agonists (AID 488981); further: 0% is about no effect
D(1A) dopamine receptor (Homo sapiens), sequence (P21728 whole entry, looked up): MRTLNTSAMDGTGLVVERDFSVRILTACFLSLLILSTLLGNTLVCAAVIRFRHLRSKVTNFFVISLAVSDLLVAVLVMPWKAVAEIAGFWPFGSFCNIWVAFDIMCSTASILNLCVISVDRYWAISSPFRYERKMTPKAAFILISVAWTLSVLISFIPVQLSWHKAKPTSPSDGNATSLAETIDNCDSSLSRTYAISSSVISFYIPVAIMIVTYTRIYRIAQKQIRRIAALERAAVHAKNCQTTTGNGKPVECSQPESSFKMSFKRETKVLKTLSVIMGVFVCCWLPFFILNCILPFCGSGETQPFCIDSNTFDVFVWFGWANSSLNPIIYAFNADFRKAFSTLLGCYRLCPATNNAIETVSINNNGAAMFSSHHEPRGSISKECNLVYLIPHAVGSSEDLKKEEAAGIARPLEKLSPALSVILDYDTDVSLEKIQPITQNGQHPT
In short: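 Tetracycline-induced HEK293 Trex D1 cells with forced coupling to calcium, loaded with no-wash calcium dye; kinetic fluorescence read 180 s after compound addition for agonism, then a further 180 s after an EC20 dopamine challenge for potentiation.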

[2] = biological target: ATP-dependent 6-phosphofructokinase (Trypanosoma brucei brucei) (UniProt O15648); experiment: qHTS Assay to Find Inhibitors of T. brucei phosphofructokinase: hit validation (AID 492961);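 further: luminescence reports ADP formed as PFK phosphorylates fructose-6-phosphate with ATP; series mostly up to about 51 µM; on the % scale 0 is the no-effect control and ±100 the full control effect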
ATP-dependent 6-phosphofructokinase (Trypanosoma brucei brucei), sequence (O15648 whole entry, looked up): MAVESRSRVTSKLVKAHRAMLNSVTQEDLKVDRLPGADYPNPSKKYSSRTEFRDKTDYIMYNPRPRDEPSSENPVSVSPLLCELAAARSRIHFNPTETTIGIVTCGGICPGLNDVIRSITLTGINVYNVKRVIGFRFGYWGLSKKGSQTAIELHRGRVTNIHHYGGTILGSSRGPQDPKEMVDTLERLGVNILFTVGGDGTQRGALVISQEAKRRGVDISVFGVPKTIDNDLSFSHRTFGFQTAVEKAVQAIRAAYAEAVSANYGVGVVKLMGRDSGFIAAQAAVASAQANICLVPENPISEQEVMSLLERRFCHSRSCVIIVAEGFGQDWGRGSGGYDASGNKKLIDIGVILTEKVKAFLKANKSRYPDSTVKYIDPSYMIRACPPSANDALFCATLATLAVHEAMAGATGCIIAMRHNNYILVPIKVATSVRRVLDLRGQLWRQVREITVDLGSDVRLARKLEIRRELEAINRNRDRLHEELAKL
In short: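 Inhibition of parasite PFK is measured as reduced ADP formation, quantified via luciferase after ATP depletion. Assay used 0.1 mM ATP, 0.5 mM F6P, 1.25 nM enzyme, 45 min incubation.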

[3] = Validation screen for small molecules that induce genotoxicity in human embryonic kidney (HEK293T) cells expressing luciferase-tagged ELG1 (AID 493106); further: potency means the concentration at half of the fitted maximal effect
In short: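 Cells were dispensed at 2,000 per well, then 23 nL compound or DMSO was pinned in. After 16 hr at 37 °C and 5% CO2, ONE-Glo reagent was added. Luciferase activity was measured following 30 min at room temperature.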

[4] = biological target: ATPase family AAA domain-containing protein 5 (Homo sapiens) (UniProt Q96QE3); experiment: Validation screen for small molecules that inhibit ELG1-dependent DNA repair in human embryonic kidney (HEK293T) cells expressing luciferase-tagged ELG1 (AID 493107);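 further: cells co-treated with the DNA-damaging agent 5-fluorouridine alongside compound; series mostly up to about 46 µM; on the % scale 0 is the no-effect control and ±100 the full control effect; inhibitors lower the ELG1-luciferase luminescence signal; nearly all actives have a fitted effect of over 70% in size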
ATPase family AAA domain-containing protein 5 (Homo sapiens), sequence (Q96QE3 whole entry, looked up, the tested form may be a part): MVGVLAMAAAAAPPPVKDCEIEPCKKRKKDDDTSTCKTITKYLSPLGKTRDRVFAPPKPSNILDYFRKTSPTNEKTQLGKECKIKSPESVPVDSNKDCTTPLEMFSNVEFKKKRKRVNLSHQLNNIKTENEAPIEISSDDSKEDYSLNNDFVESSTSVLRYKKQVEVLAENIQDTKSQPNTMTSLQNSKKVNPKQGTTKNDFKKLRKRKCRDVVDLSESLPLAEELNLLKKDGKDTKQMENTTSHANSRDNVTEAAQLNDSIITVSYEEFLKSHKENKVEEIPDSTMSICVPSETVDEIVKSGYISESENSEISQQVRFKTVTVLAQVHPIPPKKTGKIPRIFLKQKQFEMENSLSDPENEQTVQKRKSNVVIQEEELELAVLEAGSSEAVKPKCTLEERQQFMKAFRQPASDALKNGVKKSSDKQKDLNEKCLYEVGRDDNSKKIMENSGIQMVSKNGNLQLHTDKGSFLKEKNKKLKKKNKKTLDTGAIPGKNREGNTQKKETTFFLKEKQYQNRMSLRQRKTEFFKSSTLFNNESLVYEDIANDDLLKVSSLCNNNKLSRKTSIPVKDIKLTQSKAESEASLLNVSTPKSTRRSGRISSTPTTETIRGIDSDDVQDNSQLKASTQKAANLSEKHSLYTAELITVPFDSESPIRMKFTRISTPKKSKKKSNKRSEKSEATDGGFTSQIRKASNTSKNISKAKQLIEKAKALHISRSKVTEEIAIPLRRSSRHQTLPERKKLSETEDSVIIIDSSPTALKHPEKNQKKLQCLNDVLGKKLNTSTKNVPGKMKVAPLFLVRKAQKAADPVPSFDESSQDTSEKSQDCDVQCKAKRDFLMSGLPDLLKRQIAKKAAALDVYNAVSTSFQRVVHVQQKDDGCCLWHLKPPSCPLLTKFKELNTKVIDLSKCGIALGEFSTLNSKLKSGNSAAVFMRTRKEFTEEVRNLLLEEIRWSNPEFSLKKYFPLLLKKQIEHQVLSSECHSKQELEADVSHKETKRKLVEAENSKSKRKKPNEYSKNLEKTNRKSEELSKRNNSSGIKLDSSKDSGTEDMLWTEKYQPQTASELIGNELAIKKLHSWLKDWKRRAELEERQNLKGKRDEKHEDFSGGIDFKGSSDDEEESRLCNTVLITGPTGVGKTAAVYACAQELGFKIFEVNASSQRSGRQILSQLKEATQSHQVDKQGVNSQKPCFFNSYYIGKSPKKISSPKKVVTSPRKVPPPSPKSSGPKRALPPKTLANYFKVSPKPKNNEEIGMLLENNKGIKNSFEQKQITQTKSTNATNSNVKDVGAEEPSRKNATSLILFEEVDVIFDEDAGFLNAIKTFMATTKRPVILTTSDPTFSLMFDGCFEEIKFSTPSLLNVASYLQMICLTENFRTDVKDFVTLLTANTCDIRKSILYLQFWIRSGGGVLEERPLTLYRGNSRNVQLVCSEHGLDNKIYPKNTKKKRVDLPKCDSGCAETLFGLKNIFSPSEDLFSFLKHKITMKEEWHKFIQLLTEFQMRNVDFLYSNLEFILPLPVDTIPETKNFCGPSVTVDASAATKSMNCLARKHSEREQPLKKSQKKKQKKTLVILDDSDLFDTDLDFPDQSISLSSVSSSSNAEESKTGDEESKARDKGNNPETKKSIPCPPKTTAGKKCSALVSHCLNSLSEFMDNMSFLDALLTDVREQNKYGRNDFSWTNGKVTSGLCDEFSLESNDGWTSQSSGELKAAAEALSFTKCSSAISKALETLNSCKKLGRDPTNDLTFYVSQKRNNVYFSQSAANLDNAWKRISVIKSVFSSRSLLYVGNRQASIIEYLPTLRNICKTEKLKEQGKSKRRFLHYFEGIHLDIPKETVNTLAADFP
In short: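 Cells are dispensed in 1536-well format, then 5-fluorouridine and compound are pinned in. After a 16 hr incubation at 37 °C and 5% CO2, ONE-Glo is added and luciferase measured on a CCD imager.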

[5] = biological target: Thyrotropin-releasing hormone receptor (Homo sapiens) (UniProt P34981); experiment: qHTS for Small Molecule Agonists and Allosteric Enhancers of Human TRH Receptor: Validation Screen for Agonists (AID 493127;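 active means calcium activation more than 3 SD above the typical response in the agonist read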;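 further: intracellular calcium rise by fluo-8 fluorescence before TRH EC20 addition; 0% is about no effect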); conditions: TRH receptor agonist cell assay; at 2 µM; stronger effect = higher value
In short: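 Compounds are added by online pintool to dye-loaded TRHR cells while fluorescence is recorded every second. A rise in calcium signal during the agonist read marks activation; a later 10 nM TRH addition (EC20) serves the separate enhancer mode.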

[6] = Nrf2 qHTS screen for inhibitors: Validation (AID 493153; active means well fitted inhibition curve with a large enough effect in the main read-out, with a control signal flat, not every such curve was filed as active); conditions: viability change: measured here: cytotoxicity max response
In short: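 A549 ARE_Fluc, 5% FBS OPTI-MEM; cpd titration, 18-24 h, 37°C/5% CO2. Read 1: CellTiter-Fluor (Ex 405/Em 525), cytotox. Read 2: luciferase lum, Nrf2 activity.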

[7] = qHTS for Inhibitors of Cell Surface uPA Generation: Validation Assay (AID 493164);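 further: RAW 264.7 macrophage cells exposed to compound for 18 h; 0% is about no effect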
In short: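 ATP-Lite luminescence read-out: ATP remains high when uPA activity-dependent LF translocation into the cytoplasm is blocked. RAW 264.7 cells, 18 h compound exposure at 37 C; 7-point titration, 2.45 nM to 38.3 uM final.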

[8] = biological target: Galactokinase (Homo sapiens) (UniProt P51570); experiment: qHTS Validation Assay for Inhibitors of Human Galactokinase (GALK) (AID 493189); further: 0% is about no effect
Galactokinase (Homo sapiens), sequence (P51570 whole entry, looked up): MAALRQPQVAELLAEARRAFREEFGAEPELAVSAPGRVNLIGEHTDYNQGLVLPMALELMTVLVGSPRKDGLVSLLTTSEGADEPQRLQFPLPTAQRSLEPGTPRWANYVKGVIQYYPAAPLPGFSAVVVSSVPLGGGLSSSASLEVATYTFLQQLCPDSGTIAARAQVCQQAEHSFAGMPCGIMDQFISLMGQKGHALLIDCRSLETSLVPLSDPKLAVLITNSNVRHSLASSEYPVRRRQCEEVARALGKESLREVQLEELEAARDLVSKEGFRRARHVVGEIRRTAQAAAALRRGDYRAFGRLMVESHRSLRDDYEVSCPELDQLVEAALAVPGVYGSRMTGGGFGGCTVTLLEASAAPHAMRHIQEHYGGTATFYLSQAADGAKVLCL
In short: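 GALK (5 nM) with 35 uM ATP and 100 uM galactose in HEPES pH 8.0 with MgCl2, NaCl, DTT and BSA. Reaction ran 1 h at room temperature. Residual ATP read by Kinase-Glo Plus luminescence.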

[9] = Validation screen for small molecules that induce DNA re-replication in SW480 colon adenocarcinoma cells (AID 504364); further: 0% is about no effect
In short: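 Image-based qHTS: compounds were incubated with SW480 cells for 48 hr, nuclei stained with Hoechst, and per-nucleus fluorescence intensity scanned to flag cells with excess DNA content.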

[10] = biological target: Peptidyl-prolyl cis-trans isomerase NIMA-interacting 1 (Homo sapiens) (UniProt Q13526); experiment: qHTS Validation Assay to Find Inhibitors of Pin1 (AID 504536; active means well fitted inhibition curve with a large enough effect in the polarisation, with a control signal flat, not every such curve was filed as active; the % refers to the polarisation;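 further: 0% = full Pin1 enzyme wells and -100% = no-enzyme wells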)
In short: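 Fluorescence polarization competition: compounds (titration) displace HiFluor-488-labeled Pin1-1b peptide from Pin1 (0.3 uM final) in pH 7.5 HEPES buffer with DTT, 10 min at room temperature; %Activity normalized to no-enzyme wells, curves fitted.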

[11] = biological target: Phosphoglycerate kinase, glycosomal (Trypanosoma brucei brucei) (UniProt P07378); experiment: qHTS Validation Assay to Find Inhibitors of Phosphoglycerate Kinase (AID 504547);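 further: control wells lack PGK and mark full inhibition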
Phosphoglycerate kinase, glycosomal (Trypanosoma brucei brucei), sequence (P07378 whole entry, looked up): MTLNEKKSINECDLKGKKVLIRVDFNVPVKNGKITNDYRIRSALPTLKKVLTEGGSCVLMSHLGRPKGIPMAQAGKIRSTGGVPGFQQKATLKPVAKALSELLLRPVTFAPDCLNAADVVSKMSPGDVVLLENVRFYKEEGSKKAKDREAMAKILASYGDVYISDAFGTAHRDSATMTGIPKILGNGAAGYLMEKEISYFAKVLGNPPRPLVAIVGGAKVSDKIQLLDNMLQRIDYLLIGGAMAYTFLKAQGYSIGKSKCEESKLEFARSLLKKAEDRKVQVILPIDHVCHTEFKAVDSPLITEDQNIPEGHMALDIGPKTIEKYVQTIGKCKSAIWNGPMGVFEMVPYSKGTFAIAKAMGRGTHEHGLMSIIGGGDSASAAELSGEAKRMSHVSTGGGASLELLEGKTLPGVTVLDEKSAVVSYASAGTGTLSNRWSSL
In short: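 Compounds are pinned into the substrate/PGK mixture, and GAPDH (100nM final) is added to start the reaction by producing 1,3-BPG. After 60 minutes at room temperature, Kinase-Glo Plus is added and luminescence is measured 10 minutes later.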

[12] = biological target: phosphoglycerate mutase (Leishmania major) (UniProt Q4Q090); experiment: qHTS Validation Assay to Find Inhibitors of Phosphoglycerate Mutase (AID 504548);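 further: end-point luminescence from Kinase-GloPlus after the PGAM reaction; series mostly up to about 58 µM; on the % scale 0 is the no-effect control and ±100 the full control effect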
In short: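 Inhibition of L. major PGAM was assessed by Kinase-GloPlus luminescence following a 45-minute room-temperature reaction with enzyme at 1.25nM final.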

[13] = biological target: Ubiquitin carboxyl-terminal hydrolase 1 (Homo sapiens) (UniProt O94782); experiment: Inhibitors of USP1/UAF1: Pilot qHTS (AID 504865); further: nearly all actives have a fitted effect of over 35% in size; further: potency means the concentration at half of the fitted maximal effect
Ubiquitin carboxyl-terminal hydrolase 1 (Homo sapiens), sequence (O94782 whole entry, looked up): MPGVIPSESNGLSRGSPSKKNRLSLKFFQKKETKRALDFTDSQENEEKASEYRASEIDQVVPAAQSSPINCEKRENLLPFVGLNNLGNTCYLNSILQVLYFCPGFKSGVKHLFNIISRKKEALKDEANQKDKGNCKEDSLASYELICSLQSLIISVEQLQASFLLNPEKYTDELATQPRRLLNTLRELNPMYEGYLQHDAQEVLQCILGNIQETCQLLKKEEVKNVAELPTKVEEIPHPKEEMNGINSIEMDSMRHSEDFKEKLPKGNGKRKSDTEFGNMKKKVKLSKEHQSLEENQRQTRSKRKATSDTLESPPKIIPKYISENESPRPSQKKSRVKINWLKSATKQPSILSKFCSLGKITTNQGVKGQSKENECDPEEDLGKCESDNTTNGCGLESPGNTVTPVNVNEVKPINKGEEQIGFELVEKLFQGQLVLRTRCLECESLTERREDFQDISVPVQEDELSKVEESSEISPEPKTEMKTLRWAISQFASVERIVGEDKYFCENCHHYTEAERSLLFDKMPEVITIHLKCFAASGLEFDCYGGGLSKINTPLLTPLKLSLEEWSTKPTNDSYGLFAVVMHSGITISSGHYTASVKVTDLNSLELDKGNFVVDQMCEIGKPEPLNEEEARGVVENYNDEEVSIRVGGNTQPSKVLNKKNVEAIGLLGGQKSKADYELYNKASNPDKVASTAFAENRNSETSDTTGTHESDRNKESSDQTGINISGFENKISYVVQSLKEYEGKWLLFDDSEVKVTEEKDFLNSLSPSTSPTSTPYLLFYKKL
In short: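 USP1/UAF1 complex at 1 nM preincubated 15 min at room temperature with compound, then Ub-Rho substrate added at 150 nM final. Fluorescence (480/540 nm) read kinetically in 50 mM HEPES pH 7.8, 0.5 mM EDTA, 1 mM TCEP, 0.1 mg/ml BSA, 0.01% Tween-20.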

[14] = qHTS for Inhibitors of ATXN expression: Validation of Cytotoxic Assay (AID 588349); further: potency means the concentration at half of the fitted maximal effect
In short: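 Titrated compounds are added to cultured HEK293 cells, which are then held at 37 degrees C for 72 hr; loss of intracellular ATP, measured with CellTiter Glo, indicates toxicity.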

[15] = qHTS for Inhibitors of ATXN expression: Validation (AID 588378); further: nearly all actives have a fitted effect of over 75% in size; further: potency means the concentration at half of the fitted maximal effect
In short: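 HEK293 cells carrying ATXN2-firefly luciferase reporter, treated with compound 24 h at 37 °C. Viability read first by CellTiter-Fluor (405/525 nm), then reporter expression by Bright-Glo luminescence; controls were a known ATXN2 expression inhibitor and a luciferase inhibitor.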

[16] = biological target: DNA dC->dU-editing enzyme APOBEC-3G (Homo sapiens) (UniProt Q9HC16); experiment: qHTS for inhibitors of Vif-A3G interactions: Validation (AID 588379); further: 0% is about no effect
In short: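 Yellow fluorescence (Ex 488, Em 500-530) of Vif-coexpressing HeLa A3G-eYFP cells, scanned by Acumen cytometer, reports blocked A3G degradation. Cells plated at 700/well overnight at 37 deg C before compound addition, then a further overnight compound incubation at 37 deg C.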

[17] = biological target: Estrogen receptor (Homo sapiens) (UniProt P03372); experiment: qHTS assay for small molecule antagonists of estrogen receptor alpha signaling (AID 588513; active means well fitted curve in the direction sought with a large enough effect in the signal ratio, with a control signal flat, not every such curve was filed as active; the % refers to the signal ratio; further: on the % scale 0 is the no-effect control and ±100 the full control effect)
Estrogen receptor (Homo sapiens), sequence (P03372 whole entry, looked up): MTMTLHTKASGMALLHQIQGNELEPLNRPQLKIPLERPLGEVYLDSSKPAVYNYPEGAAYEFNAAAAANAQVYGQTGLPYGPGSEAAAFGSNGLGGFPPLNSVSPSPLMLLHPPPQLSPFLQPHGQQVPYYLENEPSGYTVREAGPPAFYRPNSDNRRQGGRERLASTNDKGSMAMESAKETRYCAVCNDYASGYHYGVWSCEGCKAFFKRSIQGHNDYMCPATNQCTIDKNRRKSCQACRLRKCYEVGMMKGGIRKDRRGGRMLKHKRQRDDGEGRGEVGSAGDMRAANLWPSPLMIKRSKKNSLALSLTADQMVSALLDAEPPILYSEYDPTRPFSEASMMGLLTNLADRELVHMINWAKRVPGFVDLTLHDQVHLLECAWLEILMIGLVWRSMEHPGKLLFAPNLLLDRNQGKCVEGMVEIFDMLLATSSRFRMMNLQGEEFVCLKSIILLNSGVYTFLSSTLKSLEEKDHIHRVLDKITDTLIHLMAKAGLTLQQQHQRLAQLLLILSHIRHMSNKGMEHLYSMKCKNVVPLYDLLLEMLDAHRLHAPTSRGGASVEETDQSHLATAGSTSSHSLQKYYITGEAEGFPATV
In short: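 ER-alpha-UAS-bla GripTite HEK 293 cells in 2% charcoal/dextran-treated FBS medium; compounds titrated (1:2, duplicate), then stimulated with 0.5 nM 17-beta-estradiol for 18 h at 37C. CCF4 beta-lactamase fluorescence; Hill-fit IC50 and efficacy.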

[18] = biological target: Estrogen receptor (Homo sapiens) (UniProt P03372); experiment: qHTS assay for small molecule agonists of estrogen receptor alpha signaling (AID 588514; calls by dose curve;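 further: 0% = vehicle only and 100% = reference agonist; nearly all actives have a fitted effect of over 70% in size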)
In short: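 Efficacy is expressed against 20 nM 17-beta-estradiol (100%) and DMSO basal (0%); EC50 from Hill equation. Assay: beta-lactamase reporter in ER-alpha-UAS-bla HEK 293 cells, 18 h compound incubation, CCF4 detection.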

[19] = biological target: Androgen receptor (Homo sapiens) (UniProt P10275); experiment: qHTS assay for small molecule antagonists of androgen receptor signaling (AID 588516; active means well fitted curve in the direction sought with a large enough effect in the signal ratio, with a control signal flat, not every such curve was filed as active; the % refers to the signal ratio; further: on the % scale 0 is the no-effect control and ±100 the full control effect)
In short: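 AR-UAS-bla GripTite HEK 293 cells (2000/well) treated with compound titrations plus 10 nM R1881 for 16 h at 37C. Beta-lactamase read by CCF4 FRET (460/530 nm); IC50 from Hill fits, normalized to R1881 and DMSO control wells.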

[20] = biological target: Androgen receptor (Homo sapiens) (UniProt P10275); experiment: qHTS assay for small molecule agonists of androgen receptor signaling (AID 588515; active means well fitted curve in the direction sought with a large enough effect in the signal ratio, with a control signal flat; the % refers to the signal ratio; further: on the % scale 0 is the no-effect control and ±100 the full control effect); conditions: AR-UAS-bla HEK293, beta-lactamase ratio, agonist 16 h; stronger effect = higher value
In short: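 Stimulation of an AR-responsive β-lactamase reporter in GripTite HEK293 cells was measured after 16 h compound exposure at 37 °C, via CCF4 fluorescence after 2 h RT. EC50 from Hill fits, normalized to R1881 at 30 nM.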

COc1ccccc1N1CCN(CCCNc2cc(=O)n(C)c(=O)n2C)CC1
-8.38%: viability change [6]
inactive: outcome [1] | outcome [2] | Potency [3] | outcome [4] | activation [5] -2.81% | outcome [6] | outcome [7] | outcome [8] | outcome [9] | outcome [10] | outcome [11] | outcome [12] | Potency [13] | Potency [14] | Potency [15] | outcome [16]

CC1(C)O[C@H]2C[C@@H]3[C@H]4CCC5=CC(=O)C=C[C@]5(C)[C@@]4(F)[C@@H](O)C[C@]3(C)[C@]2(C(=O)CO)O1
inactive: outcome [2] | Potency [13]

O=c1[nH]cnc2c1ncn2[C@H]1CC[C@@H](CO)O1
inactive: outcome [2] | Potency [13] | Potency [17] | outcome [18]

Clc1ccc(C(c2ccc(Cl)cc2)n2cc[n+](CC(OCc3ccc(Cl)cc3Cl)c3ccc(Cl)cc3Cl)c2)cc1 (stereo not drawn)
inactive: outcome [1] | outcome [7] | outcome [10] | outcome [11] | outcome [12]

COc1ccc(-c2coc3cc(O)ccc3c2=O)cc1
inactive: outcome [16]

CCCCCCCCCCCC1=C(O)C(=O)C=C(O)C1=O
inactive: outcome [16]

COc1ccc(-c2coc3cc(O)cc(O)c3c2=O)cc1
inactive: outcome [16]

CS(=O)c1ccc(-c2nc(-c3ccc(F)cc3)c(-c3ccncc3)[nH]2)cc1 (stereo not drawn)
inactive: outcome [16]

Cc1cnc(C(=O)O)c[n+]1[O-]
inactive: outcome [2] | Potency [13]

COc1ccc2c3c1OC1C[C@@H](O)C=C[C@@]31CCN(C)C2 (stereo partly drawn)
inactive: Potency [13] | outcome [16]

C[N+](C)(C)CC(=O)O
8.76%: viability change [6]
inactive: outcome [1] | outcome [4] | outcome [6] | outcome [7] | outcome [10] | outcome [11] | outcome [12] | Potency [14] | Potency [15]

COCCCCC(=NOCCN)c1ccc(C(F)(F)F)cc1
inactive: Potency [13] | outcome [16]

O=c1c(-c2ccc(O)cc2)coc2cc(O)ccc12
1.29%: viability change [6]
active: Potency [3] 20.6 µM
inactive: outcome [1] | outcome [6] | outcome [7] | outcome [8] | outcome [9] | outcome [10] | outcome [11] | outcome [12] | Potency [13] | Potency [14] | Potency [15] | outcome [16] | outcome [19]

C[C@@H](O)[C@H]1C(=O)N2C(C(=O)O)=C(S[C@@H]3CN[C@H](C(=O)N(C)C)C3)[C@H](C)[C@H]12
inactive: outcome [2] | Potency [13]

O=c1cc(-c2ccccc2)oc2cc(O)cc(O)c12
inactive: Potency [13] | outcome [16]

O=C1Nc2ccc(Cl)cc2C(C#CC2CC2)(C(F)(F)F)O1 (stereo not drawn)
inactive: outcome [2]

O=c1cc(-c2ccccc2)oc2cc(O)c(O)c(O)c12
inactive: outcome [16]

CC(C)[C@H](CO)Nc1nc(Nc2ccc(C(=O)O)c(Cl)c2)c2ncn(C(C)C)c2n1
inactive: Potency [13] | outcome [16]

Nc1ncnc2c1ncn2[C@@H]1O[C@@H](CO)[C@H](O)[C@H]1O
inactive: Potency [13]

O=C(O)Cc1cccc2ccccc12
inactive: outcome [2] | Potency [13]

COc1ccc(C2Sc3ccccc3N(CCN(C)C)C(=O)C2OC(C)=O)cc1 (stereo not drawn)
inactive: Potency [13]

CC(C)OC(=O)C(C)(C)Oc1ccc(C(=O)c2ccc(Cl)cc2)cc1
3.23%: viability change [6]
inactive: outcome [1] | Potency [3] | outcome [6] | outcome [7] | outcome [8] | outcome [9] | outcome [10] | outcome [11] | outcome [12] | Potency [13] | Potency [15] | outcome [18] | activation [20] -4% | outcome [19]

COc1cc2ncnc(Nc3ccc(F)c(Cl)c3)c2cc1OCCCN1CCOCC1
inactive: outcome [2] | Potency [13]

CCOC(=O)O[C@]1(C(=O)OCCl)CC[C@@H]2[C@H]3CCC4=CC(=O)C=C[C@]4(C)[C@@H]3[C@@H](O)C[C@@]21C
inactive: outcome [2] | Potency [13]

O=c1cc(-c2ccc(O)cc2)oc2cc(O)cc(O)c12
inactive: outcome [1] | activation [5] 0.5% | outcome [6] | outcome [7] | outcome [8] | outcome [9] | outcome [10] | outcome [11] | Potency [13] | Potency [14] | Potency [15] | outcome [16]
-8.56%: viability change [6]

CC/C(=C(\c1ccccc1)c1ccc(OCCN(C)C)cc1)c1ccccc1
7.91%: viability change [6]
active: Potency [14] 25.1 µM | Potency [15] 22.4 µM
inactive: outcome [2] | Potency [3] | outcome [4] | activation [5] -2.75% | outcome [6] | outcome [7] | outcome [8] | outcome [9] | outcome [10] | outcome [11] | outcome [12] | outcome [16]

CC1(C)CCC2=C(O1)c1ccccc1C(=O)C2=O
inactive: outcome [1] | Potency [3] | activation [5] -3.69% | outcome [7] | outcome [12]
active: Potency [13] 5.01 µM | Potency [14] 22.4 µM | Potency [15] 22.4 µM

O=C(O)c1cc(O)c2c(c1)C(=O)c1cccc(O)c1C2=O
inactive: outcome [16] | Potency [17]

O=C(O)c1cc(-c2ccccc2)nc2ccccc12
inactive: Potency [13] | activation [20] -15.7% | outcome [19]

O=C(O)c1c(Cl)c(Cl)c(Cl)c(Cl)c1-c1c2cc(I)c(=O)c(I)c-2oc2c(I)c(O)c(I)cc12
inactive: outcome [2]
active: Potency [13] 20 µM

O=c1c(O)c(-c2ccc(O)cc2)oc2cc(O)cc(O)c12
inactive: outcome [16]
